# Shown are actives, neighbours in structure and some others; about 1.5% of the full set was active somewhere.
# MazEF act = activators of E. coli MazEF toxin-antitoxin RNase, primary screen, biochemical, fluorescence, uHTS; Endoribonuclease toxin MazF (Escherichia coli (strain K12)), P0AE70; FAM/BHQ RNA-DNA oligo cleavage fluorescence, 5 h; activation, % at 20 µM; 0.32% of 350,000 active; in the data active = activation above about 50%
# Target sequence (P0AE70 whole entry, looked up): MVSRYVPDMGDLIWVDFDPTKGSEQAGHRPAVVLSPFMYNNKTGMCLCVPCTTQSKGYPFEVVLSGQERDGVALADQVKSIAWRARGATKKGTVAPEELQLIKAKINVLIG
# VHR inh abs = VHR1 phosphatase inhibitors, primary screen, biochemical, absorbance, uHTS | 0.52% of 290,000 active | Dual specificity protein phosphatase 3 (Homo sapiens), P51452 | inhibition, % at 13.3 µM | recombinant VHR phosphatase, pNPP absorbance | AID 1654, 2009; in the data active = inhibition above about 50%
# Target sequence (P51452 whole entry, looked up): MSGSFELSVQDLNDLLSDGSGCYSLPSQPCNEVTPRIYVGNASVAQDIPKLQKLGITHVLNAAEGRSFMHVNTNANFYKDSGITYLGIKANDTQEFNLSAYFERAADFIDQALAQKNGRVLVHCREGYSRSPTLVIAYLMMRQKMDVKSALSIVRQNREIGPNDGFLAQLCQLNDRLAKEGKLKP
# SARS 3CLpro inh = SARS-CoV 3CLpro protease inhibitors, primary screen, biochemical, quenched FRET; 0.14% of 290,000 active; AID 1706, 2009; recombinant SARS-CoV 3CLpro, quenched FRET peptide cleavage; inhibition, % at 6 µM; in the data active = inhibition above about 12%
# PrPC TRFRET = inhibitors of human cell surface prion protein PrPC, primary screen, cell-based, TR-FRET; inhibition, % at 13.8 µM; AID 720596, 2013; TR-FRET read-out; Major prion protein (Homo sapiens), P04156; 0.43% of 370,000 active; in the data active = inhibition above about 24%; also: 0% = median of the test wells and 100% = reference compound wells
# PrP 5UTR inh = inhibition of PrP 5' UTR reporter expression. AID 488862, 2010. inhibition, % (concentration not given with the values). cell-based PrP 5' UTR mRNA reporter, plate reader. 0.35% of 340,000 active; in the data active = inhibition above about 52%; also: 0 = median of the neutral control wells
# Mtb hypoxia rep = PubChem AID 1159583. 0.1% of 300,000 active. fluorescence inhibition, % (no concentration beside the values). M. tuberculosis hypoxia-regulated fluorescent reporter, fluorescence; in the data active = fluorescence inhibition mostly above about 23%, no sharp cut-off; inactive = mostly below about 17%
# The depositor's hits bear a star; · = no result shown.
SMILES,MazEF act,VHR inh abs,SARS 3CLpro inh,PrPC TRFRET,PrP 5UTR inh,Mtb hypoxia rep
O=S(=O)(N/N=C1/CCCc2ccccc21)c1ccc(Br)cc1,-2,8,7,4,-1,·
COc1ccc(C2CC(=O)C=C(c3c(C)cc(C)cc3C)C2)cc1 (stereo unspecified),·,·,·,·,·,2
CC(=O)NCC(=O)NC1CC(C)(C)Cc2c1cnn2-c1ccccc1 (stereo unspecified),9,12,-5,6,-8,-3
Cc1ccccc1N(C(=O)Cc1ccsc1)C(C(=O)NC1CCCCC1)c1ccc(F)cc1 (stereo unspecified),2,56*,-1,-2,-13,3
Cc1onc(-c2ccccc2Cl)c1C(=O)N1CCCc2ccccc21,-2,4,4,2,-45,1
COc1cccc(NC(=O)CNc2cc(S(=O)(=O)N3CCOCC3)ccc2N2CCCC2)c1,1,·,·,4,-22,3
CCN(CC)C(=O)c1[nH]cnc1C(=O)NC(C)C(=O)OCc1ccccc1 (stereo unspecified),·,·,·,·,·,6
Cc1cc(C)nc(NS(=O)(=O)c2ccc(NC(=O)Cc3ccc(F)cc3)cc2)n1,4,54*,0,-5,-6,13
COC(=O)c1cc(OC)c(OC)cc1N=CC1=C(O)CC(C)(C)CC1=O,6,55*,3,-4,-23,·
COc1cccc(Nc2nc(-c3ccccc3O)nc3ccccc23)c1,75*,10,3,0,-14,-5
CCOC(=O)c1ccc(NC(=O)Cn2ncc(Cl)c(Cl)c2=O)cc1,8,3,0,-5,-31,36*
O=c1[nH]nc(Cc2ccc3ccccc3n2)c2ccccc12,74*,26,0,6,-30,12
O=C(Cc1ccc(Cl)c(Cl)c1)N/N=C/c1cccnc1,1,57*,-5,-2,-7,·
COc1ccc(C(=O)NN=Cc2ccc(OC)c(CSc3ccccn3)c2)cc1,·,·,·,·,·,-4
O=C(NCc1ccc2c(c1)OCO2)c1c(Cl)cccc1Cl,-10,56*,1,3,-15,-5
CCOc1ccc(C(O)=C2C(=O)C(=O)N(CCOCCO)C2c2ccccc2)cc1 (stereo unspecified),·,·,·,·,·,7
COc1ccc(/C=C(\C#N)C(=O)OCC(=O)Nc2c(C)cccc2C)cc1,2,-10,3,6,4,10
Cc1ccc(Nc2nc(N)nc(-c3oc4ccccc4c3C)n2)cc1,-21,35,-2,·,70*,-1
OCC1=CC(O)C2C=COC(OC3OC(CO)C(O)C(O)C3O)C12 (stereo unspecified),·,·,·,·,·,8
CC(=NNC(=O)c1ccc(N2CCCC2=O)cc1)c1ccccc1,·,·,·,·,·,12
C/C(=C/C=NNc1nc(N2CCCCC2)nc(N2CCCCC2)n1)c1ccccc1,·,·,·,·,·,-4
Cc1cc2[nH]c3c(c[n+](C)c4ccccc34)c2cc1C,-11,30,-12,15,1,64*
O=C(NN=Cc1ccc(N2CCCC2)c([N+](=O)[O-])c1)c1cccnc1,·,·,·,·,·,14
CCC(C)[C@H](NC(=O)N1CC(=O)Nc2ccccc21)C(=O)Nc1nccs1 (stereo partly specified),4,52*,-4,0,-5,4
O=C(NC(Cc1ccccc1)C(=O)NC(Cc1ccccc1)C(=O)O)OCc1ccccc1 (stereo unspecified),·,·,·,·,·,5
SMILES,MazEF act,VHR inh abs,SARS 3CLpro inh,PrPC TRFRET,PrP 5UTR inh,Mtb hypoxia rep
Cc1ccc(N2C(=O)C3C4C=CC(CC4)C3C2=O)c([N+](=O)[O-])c1 (stereo unspecified),1,55*,-2,0,-9,-2
C=CCCC(Cc1ccc(F)cc1)C(=O)OCC(C)NC(=O)C(CC=C)CC(=O)N(CCO)Cc1ccccc1 (stereo unspecified),·,·,·,·,·,9
Cc1cccc(OCC(=O)NCC(=O)NN=Cc2cc(Br)ccc2OCc2ccccc2)c1,·,·,·,·,·,11
Cc1cc(O)cc(O)c1C=NCc1ccco1,90*,-4,2,-3,-21,9
CCOC(=O)C1C2COc3ccc(Cl)cc3C2N2C(=O)CNC(=O)[C@@]12C (stereo partly specified),·,·,·,·,·,20
COc1ccc(C=NS(=O)(=O)c2cccs2)cc1,·,·,·,·,·,4

# Source: PubChem (several laboratories)
